# According to PubChem BioAssay (NCI):
# This is part of a sample that, as a whole, favours compounds with a hit. Of some 79,000 tested, about 15% had one in any assay. Values without a mark were called inactive. Active and inactive are the calls of the source. Cut-off read from the data, not from the text of the source: active = growth inhibition above about 70%; inactive = the rest. Where a SMILES comes first, the peptide text is derived from it. The star is where a group is joined. Myristoyl = CCCCCCCCCCCCCC(=O)*
# Assay: NCI Yeast Anticancer Drug Screen. Data for the cln2 rad14 strain (AID 165);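 note: 0% = growth equal to vehicle treated cultures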
# Conditions: S. cerevisiae cln2 rad14 strain, at 50.0 µM, stronger effect = higher value
# Summary of the method: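 Growth inhibition, relative to vehicle-treated controls, is the read-out. The test organism is a yeast strain with defined genetic alterations, cln2 rad14.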
row,SMILES,growth inhibition
1,NC(=O)c1cc(OCc2ccccc2)nc2nc(Cl)nc(N)c12,-15.8%
2,O=c1cc(-c2ccccc2)c2ccccc2[nH]1,15.9%
3,CCC(/C=C/c1ccccc1)=N\NC(=O)c1ccc(Cl)cc1,1.7%
4,CC(C)C1OC2(C)OC(=N)C1(C#N)C(C#N)(C#N)C2C (stereo unspecified),-10.7%
5,O=[N+]([O-])c1ccc(-c2noc(-c3ccccc3)c2C2=NCCN2)cc1,4.75%
6,O=c1[nH]nc(Cc2ccccc2)n1/N=C/c1cccnc1,35.7%
7,COc1ccc(NC2=CC(=O)c3ccccc3C2=O)cc1,-35%
8,CSc1ccc(NC(=O)c2ccc([N+](=O)[O-])cc2)cc1,-13.3%
9,CCCCCCCCCCCCCCCCCC(=O)OCC(CO)OC(=O)CCCCCCCCCCCCCCCCC (stereo unspecified),6.95%
10,CC1=CCCC(C)(C)C1/C=C/C(=O)O (stereo unspecified),-36.3%
11,O=C(/C=N/O)Nc1cccc(Cl)c1I,2.95%
12,CCC(CCN(C)C)(OC(C)=O)c1ccccc1 (stereo unspecified),11.7%
13,CC(=O)OCC1OC(c2ccccc2)C/C(=N/O)C1OC(C)=O (stereo unspecified),96.8% (active)
14,CCCS(=O)(=O)CCC(=O)c1ccccc1,-13.8%
15,CCC(CC)COC(=O)c1ccccc1C(=O)OCC(CC)CC,3.6%
16,O=C1C2=C(c3ccccc31)C(c1ccccc1Cl)N1C(=O)CCSC1=N2 (stereo unspecified),8.85%
17,Cc1ccc(-c2cc(-c3cc(-c4ccc(C)cc4)nc(N)n3)nc(N)n2)cc1,-13.2%
18,Cc1cc(Cc2ccc3c(c2)OCO3)ccc1OCC(=O)O,13.4%
19,COc1cc(C2C(C(=O)Nc3ccccc3C)=C(C)NC(C)=C2C(=O)Nc2ccccc2C)ccc1O,-3.15%
20,CC(=O)OC/C=C(\C)CC(/C=C(C)/C=C/C1=C(C)CCCC1(C)C)S(=O)(=O)c1ccccc1 (stereo unspecified),2.05%
21,COc1cc2c(c(O)c1C)C(=O)CC(c1ccccc1)O2 (stereo unspecified),2.15%
22,c1ccc(C(c2cccc3c2ccc2ccccc23)C(c2ccccc2)c2cccc3c2ccc2ccccc23)cc1 (stereo unspecified),-19.6%
23,COc1c2ccoc2cc2oc(=O)ccc12,14.3%
24,O=C(O)c1ccc(O)c(C(=O)O)c1,-14.7%
25,CS(=O)(=O)Oc1ccccc1OS(C)(=O)=O,-27.1%
26,c1ccc2c(c1)Cc1ccc3ccccc3c1-2,35.8%

# Assay: NCI Yeast Anticancer Drug Screen. Data for the bub3 strain (AID 167)
# Conditions: S. cerevisiae bub3 mutant strain, at 50.0 µM, stronger effect = higher value
# Summary of the method: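 Growth of a checkpoint-deficient yeast mutant is measured after compound exposure. Values represent inhibition relative to vehicle.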
row,SMILES,growth inhibition
1,COc1ccc(-c2cc(O)cc(C)c2N)c(OC)c1OC,-3.45%
2,CCCOc1ncnc2nc[nH]c12,5.3%
3,CCCCCCCCCCCCCC(=O)NCC(=O)NC(CO)C(=O)NC(CO)C(=O)NC(CCCCN)C(=O)NC(CO)C(=O)NC(CCCCN)C(=O)N1CCCC1C(=O)NC(CCCCN)C(=O)NC(CC(=O)O)C(N)=O (stereo unspecified) (Myristoyl-GSSKSKPKD-NH2; configuration not given here),10.3%
4,CS(=O)(=O)Nc1ccc(C(=O)CCN2CCCCCC2)cc1,-27.5%
5,CC(C)(C)[C@@H]1NC(=O)CN1C(=O)OCc1ccccc1,26.9%
6,CC(C)(C)c1ccc(C(O)(c2ccc(C(C)(C)C)cc2)c2ccc(C(C)(C)C)cc2)cc1,-19.9%
7,Clc1cccc(-c2nc3cccc4c3n2Cc2ncccc2-4)c1,0.65%
8,CC(=N\N=C(N)N)/C(N=Nc1ccc(S(N)(=O)=O)cc1)=N\N=C(N)N,-0.55%
9,O=C(O)c1ccccn1,-3.85%
10,O=C1C=C(Nc2ccc(Cl)cc2Cl)c2ccccc2C1=O,27.9%
11,CC(O)/C=C/C(CCC(C)CO)C(C)C (stereo unspecified),-25.9%
12,Cc1ccc(S(=O)(=O)OCC2CC=CCC2COC(=O)c2ccc([N+](=O)[O-])cc2)cc1 (stereo unspecified),6.6%
13,C1=CC(c2ccccc2)=C(c2ccccc2)C(c2ccccc2)C(c2ccccc2)=C1 (stereo unspecified),-1.05%
14,COc1ccc(-c2cc(N)c3c(c2O)C(=O)c2c(N)ccc(O)c2C3=O)cc1,-4.65%
15,NC(=O)c1cc(OCc2ccccc2)nc2nc(Cl)nc(N)c12,-0.8%
16,O=c1cc(-c2ccccc2)c2ccccc2[nH]1,-27.1%
17,CCC(/C=C/c1ccccc1)=N\NC(=O)c1ccc(Cl)cc1,19.9%
18,CC(C)C1OC2(C)OC(=N)C1(C#N)C(C#N)(C#N)C2C (stereo unspecified),-17.5%
19,O=[N+]([O-])c1ccc(-c2noc(-c3ccccc3)c2C2=NCCN2)cc1,7.8%
20,O=c1[nH]nc(Cc2ccccc2)n1/N=C/c1cccnc1,30.2%

row,SMILES,growth inhibition
1,COc1ccc(NC2=CC(=O)c3ccccc3C2=O)cc1,18.2%
2,CSc1ccc(NC(=O)c2ccc([N+](=O)[O-])cc2)cc1,25.9%
3,CCCCCCCCCCCCCCCCCC(=O)OCC(CO)OC(=O)CCCCCCCCCCCCCCCCC (stereo unspecified),34.1%
4,CC1=CCCC(C)(C)C1/C=C/C(=O)O (stereo unspecified),-18.1%
5,O=C(/C=N/O)Nc1cccc(Cl)c1I,12.6%
6,CCC(CCN(C)C)(OC(C)=O)c1ccccc1 (stereo unspecified),30.9%
7,CC(=O)OCC1OC(c2ccccc2)C/C(=N/O)C1OC(C)=O (stereo unspecified),87.8% (active)
8,CCCS(=O)(=O)CCC(=O)c1ccccc1,0.85%
9,CCC(CC)COC(=O)c1ccccc1C(=O)OCC(CC)CC,-2.75%
10,O=C1C2=C(c3ccccc31)C(c1ccccc1Cl)N1C(=O)CCSC1=N2 (stereo unspecified),4.65%
11,Cc1ccc(-c2cc(-c3cc(-c4ccc(C)cc4)nc(N)n3)nc(N)n2)cc1,-25.1%
12,Cc1cc(Cc2ccc3c(c2)OCO3)ccc1OCC(=O)O,20.8%
13,COc1cc(C2C(C(=O)Nc3ccccc3C)=C(C)NC(C)=C2C(=O)Nc2ccccc2C)ccc1O,-10.8%
14,CC(=O)OC/C=C(\C)CC(/C=C(C)/C=C/C1=C(C)CCCC1(C)C)S(=O)(=O)c1ccccc1 (stereo unspecified),0.2%
15,COc1cc2c(c(O)c1C)C(=O)CC(c1ccccc1)O2 (stereo unspecified),-4.25%
16,c1ccc(C(c2cccc3c2ccc2ccccc23)C(c2ccccc2)c2cccc3c2ccc2ccccc23)cc1 (stereo unspecified),-22.4%
17,COc1c2ccoc2cc2oc(=O)ccc12,22.4%
18,O=C(O)c1ccc(O)c(C(=O)O)c1,-6.15%
19,CS(=O)(=O)Oc1ccccc1OS(C)(=O)=O,2.6%
20,c1ccc2c(c1)Cc1ccc3ccccc3c1-2,64.3%
